# Assay results taken from PubChem BioAssay AID1159580 (chemical genetic matrix, 2015).
# Among all 5,500 compounds or so, about 2,000 (36%) were called active. Inconclusive results (about 18%) are left out. Some of the results follow. A number with no mark means an inactive call. Rule as the data show it: active = normalized growth mostly below about 0.91 (no sharp cut-off); inconclusive = no clear call, values can overlap the other calls; inactive = mostly above about 0.92.
# Experiment: chemical genetic growth profiling, strain panel (AID 1159580);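 also: tested at 20 µM; growth read once vehicle control cultures reached saturation at 30 °C; 1 = growth at the plate median or of vehicle wells; lower values mean less growth of the strain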
# Settings: S. cerevisiae deletion strains, growth OD
# [1] = locus YAL040C, strain CLN3, hits give low values
# [2] = locus YCL061C, strain MRC1 (second series), hits give low values
# [3] = locus YDR150W, strain NUM1, hits give low values
# [4] = locus YDR363W, strain ESC2, hits give low values
# [5] = locus YER002W, strain NOP16, hits give low values
# [6] = locus YGR078C, strain PAC10, hits give low values
# [7] = locus YJR075W, strain HOC1, hits give low values
# [8] = locus YMR263W, strain SAP30, hits give low values
# [9] = locus YMR307W, strain GAS1, hits give low values
# [10] = locus YNL175C, strain NOP13, hits give low values
# [11] = locus YNL197C, strain WHI3, hits give low values
# [12] = locus YNL224C, strain SQS1, hits give low values
# [13] = locus YOR083W, strain WHI5 (second series), hits give low values
# [14] = locus YPL055C, strain LGE1, hits give low values
# [15] = locus YDL101C, strain DUN1, hits give low values
# [16] = locus YHR030C, strain SLT2, hits give low values
# [17] = locus YNL128W, strain TEP1, hits give low values
# [18] = locus YNL153C, strain GIM3, hits give low values
# [19] = locus YNL322C, strain KRE1, hits give low values
compound,measurement,setting,value
CCCCCCCCCCCCCCSCC(=O)O,normalized growth,[1],0.97
same,normalized growth,[2],1.01
same,normalized growth,[3],0.997
same,normalized growth,[4],0.993
same,normalized growth,[5],0.937
same,normalized growth,[6],0.998
same,normalized growth,"locus YGR229C, strain SMI1, hits give low values",0.959
same,normalized growth,[7],0.99
same,normalized growth,[8],1
same,normalized growth,[9],0.992
same,normalized growth,[10],0.938
same,normalized growth,[11],0.957
same,normalized growth,[12],0.954
same,normalized growth,[13],0.825 (active)
same,normalized growth,[14],0.955
CCCC(C)(SCC(=O)O)SCC(=O)O,normalized growth,"locus YAL013W, strain DEP1, hits give low values",1
same,normalized growth,"locus YBR229C, strain ROT2, hits give low values",1
same,normalized growth,[15],1.09
same,normalized growth,[3],1.03
same,normalized growth,"locus YEL061C, strain CIN8, hits give low values",0.951
same,normalized growth,[6],1.02
same,normalized growth,[16],1.03
same,normalized growth,"locus YHR087W, strain rtc3, hits give low values",0.98
same,normalized growth,"locus YJL187C, strain SWE1, hits give low values",1
same,normalized growth,"locus YJR043C, strain POL32, hits give low values",1.01
same,normalized growth,[7],1.04
same,normalized growth,"locus YKL190W, strain CNB1, hits give low values",0.992
same,normalized growth,"locus YLR039C, strain RIC1, hits give low values",0.981
same,normalized growth,"locus YLR058C, strain SHM2 (second series), hits give low values",0.984
same,normalized growth,"locus YLR085C, strain ARP6, hits give low values",1.02
same,normalized growth,"locus YLR262C, strain YPT6, hits give low values",1.02
same,normalized growth,"locus YML094W, strain GIM5, hits give low values",0.993
same,normalized growth,"locus YMR219W, strain ESC1, hits give low values",0.999
same,normalized growth,[8],1.01
same,normalized growth,[17],0.985
same,normalized growth,[18],1.04
same,normalized growth,"locus YNL298W, strain CLA4 (second series), hits give low values",1.02
same,normalized growth,[19],0.993
same,normalized growth,"locus YNR030W, strain Alg12, hits give low values",1.01
same,normalized growth,"locus YOL006C, strain TOP1, hits give low values",1
same,normalized growth,[14],1
same,normalized growth,"locus YPL241C, strain CIN2, hits give low values",1.05
same,normalized growth,"locus YPR135W, strain CTF4, hits give low values",1.08
C=CC(=O)N1CCc2cc([N+](=O)[O-])ccc21,normalized growth,"locus YAR019C, strain CDC15, hits give low values",0.735 (active)
same,normalized growth,"locus YBL105C, strain PKC1, hits give low values",0.778 (active)
same,normalized growth,"locus YBR135W, strain CKS1, hits give low values",0.766 (active)
same,normalized growth,"locus YBR136W, strain MEC1, hits give low values",0.764 (active)
same,normalized growth,"locus YBR160W, strain CDC28, hits give low values",0.791 (active)
same,normalized growth,"locus YDL017W, strain CDC7, hits give low values",0.8 (active)
same,normalized growth,"locus YDL028C, strain MPS1, hits give low values",0.796 (active)
same,normalized growth,[15],0.789 (active)
same,normalized growth,"locus YDL108W, strain KIN28, hits give low values",0.798 (active)
same,normalized growth,"locus YDL132W, strain cdc53, hits give low values",0.725 (active)
same,normalized growth,"locus YDL214C, strain PRR2, hits give low values",0.37 (active)
same,normalized growth,"locus YDR052C, strain DBF4, hits give low values",0.827 (active)
same,normalized growth,"locus YDR054C, strain cdc34, hits give low values",0.689 (active)
same,normalized growth,"locus YDR226W, strain ADK1, hits give low values",0.839 (active)
same,normalized growth,"locus YDR477W, strain SNF1, hits give low values",0.335 (active)
same,normalized growth,"locus YER123W, strain YCK3, hits give low values",0.236 (active)
same,normalized growth,"locus YER133W, strain GLC7, hits give low values",0.275 (active)
same,normalized growth,"locus YFL009W, strain cdc4, hits give low values",0.739 (active)
same,normalized growth,"locus YFL029C, strain CAK1, hits give low values",0.72 (active)
same,normalized growth,"locus YFR003C, strain YPI1, hits give low values",0.807 (active)
same,normalized growth,"locus YFR019W, strain FAB1, hits give low values",0.369 (active)
same,normalized growth,"locus YFR028C, strain CDC14, hits give low values",0.805 (active)
same,normalized growth,"locus YGR040W, strain KSS1, hits give low values",0.287 (active)
same,normalized growth,"locus YGR052W, strain FMP48, hits give low values",0.308 (active)
same,normalized growth,"locus YGR092W, strain DBF2, hits give low values",0.12 (active)
same,normalized growth,[16],0.253 (active)
same,normalized growth,"locus YHR079C, strain IRE1, hits give low values",0.255 (active)
same,normalized growth,"locus YHR082C, strain KSP1, hits give low values",0.263 (active)
same,normalized growth,"locus YHR205W, strain SCH9, hits give low values",0.228 (active)
same,normalized growth,"locus YIL147C, strain SLN1, hits give low values",0.794 (active)
same,normalized growth,"locus YJL095W, strain BCK1, hits give low values",0.276 (active)
same,normalized growth,"locus YJL128C, strain PBS2, hits give low values",0.842
same,normalized growth,"locus YJL157C, strain FAR1, hits give low values",0.315 (active)
same,normalized growth,"locus YJR016C, strain ILV3, hits give low values",0.742 (active)
same,normalized growth,"locus YJR066W, strain TOR1 (second series), hits give low values",0.24 (active)
same,normalized growth,"locus YJR066W, strain TOR1, hits give low values",0.274 (active)
same,normalized growth,"locus YKL048C, strain ELM1, hits give low values",0.556 (active)
same,normalized growth,"locus YKL067W, strain YNK1, hits give low values",0.35 (active)
same,normalized growth,"locus YKL101W, strain HSL1, hits give low values",0.46 (active)
same,normalized growth,"locus YKL193C, strain SDS22, hits give low values",0.729 (active)
same,normalized growth,"locus YKL203C, strain TOR2, hits give low values",0.355 (active)
same,normalized growth,"locus YLR113W, strain HOG1, hits give low values",0.247 (active)
same,normalized growth,"locus YLR133W, strain CKI1, hits give low values",0.409 (active)
same,normalized growth,"locus YLR403W, strain SFP1, hits give low values",0.271 (active)
same,normalized growth,"locus YML070W, strain DAK1, hits give low values",0.311 (active)
same,normalized growth,"locus YMR001C, strain CDC5, hits give low values",0.744 (active)
same,normalized growth,"locus YMR205C, strain PFK2 (second series), hits give low values",0.424 (active)
same,normalized growth,"locus YMR277W, strain FCP1, hits give low values",0.746 (active)
same,normalized growth,"locus YNL006W, strain LST8, hits give low values",0.754 (active)
same,normalized growth,"locus YNL020C, strain ARK1, hits give low values",0.412 (active)
same,normalized growth,"locus YNL161W, strain CBK1, hits give low values",0.737 (active)
same,normalized growth,"locus YNL183C, strain NPR1, hits give low values",0.22 (active)
same,normalized growth,"locus YNL207W, strain RIO2, hits give low values",0.757 (active)
same,normalized growth,"locus YNL222W, strain SSU72, hits give low values",0.734 (active)
same,normalized growth,"locus YNL307C, strain MCK1 (second series), hits give low values",0.323 (active)
same,normalized growth,"locus YOL078W, strain AVO1, hits give low values",0.71 (active)
same,normalized growth,"locus YOL136C, strain PFK27, hits give low values",0.316 (active)
same,normalized growth,"locus YOR061W, strain CKA2, hits give low values",0.498 (active)
same,normalized growth,"locus YOR119C, strain RIO1, hits give low values",0.334 (active)
same,normalized growth,"locus YOR231W, strain MKK1, hits give low values",0.255 (active)
same,normalized growth,"locus YOR329C, strain SCD5, hits give low values",0.759 (active)
same,normalized growth,"locus YPL031C, strain PHO85, hits give low values",0.268 (active)
same,normalized growth,"locus YPL153C, strain RAD53, hits give low values",0.273 (active)
same,normalized growth,"locus YPL204W, strain HRR25, hits give low values",0.282 (active)
same,normalized growth,"locus YPL209C, strain IPL1, hits give low values",0.778 (active)
same,normalized growth,"locus YPL256C, strain CLN2, hits give low values",0.299 (active)
same,normalized growth,"locus YPR025C, strain CCL1, hits give low values",0.764 (active)
same,normalized growth,"locus YPR106W, strain ISR1, hits give low values",0.864 (active)
same,normalized growth,"locus YPR111W, strain DBF20, hits give low values",0.887
same,normalized growth,"strain NNK1, hits give low values",0.824 (active)
same,normalized growth,"strain TSCII, hits give low values",0.643 (active)
N#CC(Cc1ccc(O)c(O)c1)C(=O)N1CCc2ccccc21 (stereo not drawn),normalized growth,[1],0.961
same,normalized growth,[2],0.986
same,normalized growth,[3],0.997
same,normalized growth,[4],0.97
same,normalized growth,[5],1.01
same,normalized growth,[7],0.995
same,normalized growth,[9],0.986
same,normalized growth,[17],0.996
same,normalized growth,[18],0.977
same,normalized growth,[10],0.999
same,normalized growth,[11],1.02
same,normalized growth,[12],0.994
same,normalized growth,[19],0.952
same,normalized growth,[13],0.965
